Data reported in PubChem BioAssay (NCATS).
Results filed as inconclusive are left out. Unmarked numbers belong to inactive results. Activity calls are given as the source filed them. The call rests on the fitted dose curve; in most records, active means well fitted cell-killing curve with a large enough effect; inconclusive means small, poorly fitted or top-dose-only effect, or effect the other way; inactive means no such curve, though single readings can be large or run the other way.
Potency means the concentration at half of the fitted maximal effect.

Test: Quantitative High-Throughput drug screen in 47 multiple myeloma cell lines against the NCATS MIPE library collection: PE2_PLB cell viability assay (AID 1919869); further: nearly all actives have a fitted effect of over 35% in size;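 on viability (% of control): 100% = DMSO-only wells and 0% = cell-free media-only wells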
Settings: PE2_PLB myeloma cells viability, ATP luminescence, 48 h; series mostly up to 45.8 µM; viability (% of control): at the top concentration
Summary of the method: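 Plated at 500 cells per well, myeloma lines received MIPE 4.0 compounds by pin tool. Following 48 h culture at 37 °C, CellTiter-Glo luminescence gave viability relative to DMSO and media-only controls.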
With CCN(CC)Cc1ccc2cc(COC(=O)Nc3ccc(C(=O)NO)cc3)ccc2c1 the Potency was 935 nM (active).
In the case of CC(=O)OCC(=O)[C@@]1(O)CC[C@H]2[C@@H]3CCC4=CC(=O)CC[C@]4(C)[C@@H]3C(=O)C[C@@]21C, the “viability (% of control)” value was 120%.
For COc1cccc2c1C(=O)c1c(O)c3c(c(O)c1C2=O)C[C@@](O)(C(C)=O)C[C@H]3O[C@H]1C[C@H](N)[C@H](O)[C@H](C)O1, the Potency was 41.8 nM (active).
With CCOC(=O)N1CCN([N+]([O-])=NOc2ccc([N+](=O)[O-])cc2C#N)CC1 the Potency was 743 nM (active).
For C[C@H]1O[C@H](O[C@H]2[C@H](O)[C@@H](O)[C@@H](O[C@H]3[C@H](O)[C@@H](O)C(O)O[C@H]3CO)O[C@H]2CO)[C@H](O)[C@@H](O)[C@H]1N[C@H]1C=C(CO)[C@@H](O)[C@H](O)[C@@H]1O (stereo not given in full), the “viability (% of control)” value was 118%.
With CC[C@H]1OC(=O)[C@H](C)[C@@H](O[C@H]2C[C@@](C)(OC)[C@@H](O)[C@H](C)O2)[C@H](C)[C@@H](O[C@@H]2O[C@H](C)C[C@H](N(C)C)[C@@H]2O)[C@](C)(OC)C[C@@H](C)C(=O)[C@H](C)[C@@H](O)[C@]1(C)O the “viability (% of control)” value was 106%.
With OC[C@H]1OC(O)C[C@@H](O)[C@H]1O (stereo not given in full) the “viability (% of control)” value was 115%.
In the case of CN[C@H]1[C@@H](O)[C@@H]2O[C@@H]3O[C@H](C)CC(=O)[C@]3(O)O[C@@H]2[C@@H](NC)[C@H]1O, the Potency was 3320 nM (active).
For COc1ccc(S(=O)(=O)Nc2cccnc2Nc2ccc(O)cc2)cc1, the Potency was 148 nM (active).
With CC(=O)N[C@H]1[C@@H]([C@H](O)[C@H](O)CO)OC(C(=O)O)=C[C@@H]1N=C(N)N the “viability (% of control)” value was 106%.
